tested on: HT29 RNF43 G659fs (RNF43 659mut, CRISPR-edited); assay: cell viability activity relative to DMSO (negative = inhibition); higher = more viable cells (less growth inhibition); settings: 5 µM; 96 h
Method: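 Broad Repurposing Library primary screen at a single dose of 5 uM. HT29 sg-Ctrl and HT29 RNF43 G659fs CRISPR-edited isogenic cells were seeded at 2500 cells/well in 384-well plates in duplicate and treated for 96 h. Viability was read by CellTiter-Glo and reported as % activity relative to DMSO, with MG132 as the positive control (negative = growth inhibition).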

Structure (SMILES)	cell viability activity [%]
C[C@@H]1CC[C@@]2(OC1)O[C@H]1C[C@H]3[C@@H]4CC=C5C[C@@H](O[C@@H]6O[C@H](CO)[C@@H](O[C@@H]7O[C@@H](C)[C@H](O)[C@@H](O)[C@H]7O)[C@H](O)[C@H]6O[C@@H]6O[C@@H](C)[C@H](O)[C@@H](O)[C@H]6O)CC[C@]5(C)[C@H]4CC[C@]3(C)[C@H]1[C@@H]2C	-25.8
C/C(=C\c1csc(C)n1)[C@@H]1C[C@@H]2O[C@@H]2CCC[C@H](C)[C@H](O)[C@@H](C)C(=O)C(C)(C)[C@@H](O)CC(=O)O1	-69
Oc1cccc2cccnc12	-48.9
C/C=C(\C)C(=O)N[C@@H](c1ccccc1)[C@@H](O)C(=O)O[C@H]1C[C@@]2(O)[C@@H](OC(=O)c3ccccc3)[C@@H]3[C@]4(OC(C)=O)CO[C@@H]4C[C@H](O)[C@@]3(C)C(=O)[C@H](OC(C)=O)C(=C1C)C2(C)C	-68.1
Oc1cc(Cl)ccc1Oc1ccc(Cl)cc1Cl	-89.3
c1ccc2c(c1)[I+]c1ccccc1-2	-61.9
COC(=O)C[C@](O)(CCC(C)(C)O)C(=O)O[C@@H]1C(OC)=C[C@]23CCCN2CCc2cc4c(cc2[C@H]13)OCO4	-89.5
CO[C@H]1C[C@H](O[C@H]2CC[C@@]3(C)[C@H](CC[C@@H]4[C@@H]3CC[C@]3(C)[C@@H](C5=CC(=O)OC5)[C@@H](OC(C)=O)C[C@]43O)C2)O[C@@H](C)[C@@H]1O	-84.3
O=C1/C(=C/c2ccccc2)C[C@@]2(O)C3Cc4ccc(O)c5c4[C@@]2(CCN3CC2CC2)[C@H]1O5	-81.4
C[C@]12O[C@H](C[C@]1(O)CO)n1c3ccccc3c3c4c(c5c6ccccc6n2c5c31)CNC4=O	-88.5
O=C(C[C@H]1NCCC[C@@H]1O)Cn1cnc2cc(Br)c(Cl)cc2c1=O	-91.6
C[C@@]1(CO)[C@H](O)CC[C@@]2(C)[C@H]1CC[C@H]1C[C@@H]3C[C@@]12CC[C@]3(O)CO	-31.8
Cn1c(COP(=O)(NCCBr)NCCBr)cnc1[N+](=O)[O-]	-53.2
